DNA Pol III inh = qHTS Assay for Inhibitors of DNA Polymerase III Holoenzyme System. Potency, µM (titrated, usually from 57.1 µM), inactives show top-dose activity change, negative = inhibition. 71,000 compounds, 0.25% hits. reconstituted DNA polymerase III holoenzyme replication, biochemical. AID 603, 2007; note: potency is the fitted concentration of half-maximal effect; % is set by controls: 0 for no effect and ±100 for the full control effect
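Reconstituted *E. coli* holoenzyme (0.35 nM Pol III, 1 nM beta, 154 nM SSB, 2 nM primase) was preincubated with compound for 15 min at RT. Synthesis on 1.4 nM ssM13Gori ran 35 min, then was stopped with PicoGreen/EDTA and read as dsDNA fluorescence.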
YjeE inh = qHTS Assay for Inhibitors of YjeE. tRNA threonylcarbamoyladenosine biosynthesis protein TsaE (Escherichia coli (strain …. purified YjeE enzyme, qHTS inhibition assay. Potency, µM. 71,000 compounds, 0.05% hits. AID 605, 2007
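Purified YjeE (10 uM) with BODIPY Texas Red-labeled ADP probe (2 uM); compounds pin-transferred, 15 min at room temperature. Binding inhibition read as decreased fluorescence polarization; ADP titration as control.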
BRCT inh green = qHTS Assay for Inhibitors of BRCT-Phosphoprotein Interaction (Green Fluorophore); Breast cancer type 1 susceptibility protein (Homo sapiens), P38398; BRCA1 BRCT-phosphopeptide binding, green fluorescence polarization; Potency, µM (doses to about 76.9 µM), for the others: at the highest dose activity change, negative = inhibition, actives largely listed as inhibitors; 75,000 compounds, 0.05% hits;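 note: potency is the fitted concentration of half-maximal effect; plate controls were peptide without protein for full effect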
Target sequence (P38398 whole entry, looked up): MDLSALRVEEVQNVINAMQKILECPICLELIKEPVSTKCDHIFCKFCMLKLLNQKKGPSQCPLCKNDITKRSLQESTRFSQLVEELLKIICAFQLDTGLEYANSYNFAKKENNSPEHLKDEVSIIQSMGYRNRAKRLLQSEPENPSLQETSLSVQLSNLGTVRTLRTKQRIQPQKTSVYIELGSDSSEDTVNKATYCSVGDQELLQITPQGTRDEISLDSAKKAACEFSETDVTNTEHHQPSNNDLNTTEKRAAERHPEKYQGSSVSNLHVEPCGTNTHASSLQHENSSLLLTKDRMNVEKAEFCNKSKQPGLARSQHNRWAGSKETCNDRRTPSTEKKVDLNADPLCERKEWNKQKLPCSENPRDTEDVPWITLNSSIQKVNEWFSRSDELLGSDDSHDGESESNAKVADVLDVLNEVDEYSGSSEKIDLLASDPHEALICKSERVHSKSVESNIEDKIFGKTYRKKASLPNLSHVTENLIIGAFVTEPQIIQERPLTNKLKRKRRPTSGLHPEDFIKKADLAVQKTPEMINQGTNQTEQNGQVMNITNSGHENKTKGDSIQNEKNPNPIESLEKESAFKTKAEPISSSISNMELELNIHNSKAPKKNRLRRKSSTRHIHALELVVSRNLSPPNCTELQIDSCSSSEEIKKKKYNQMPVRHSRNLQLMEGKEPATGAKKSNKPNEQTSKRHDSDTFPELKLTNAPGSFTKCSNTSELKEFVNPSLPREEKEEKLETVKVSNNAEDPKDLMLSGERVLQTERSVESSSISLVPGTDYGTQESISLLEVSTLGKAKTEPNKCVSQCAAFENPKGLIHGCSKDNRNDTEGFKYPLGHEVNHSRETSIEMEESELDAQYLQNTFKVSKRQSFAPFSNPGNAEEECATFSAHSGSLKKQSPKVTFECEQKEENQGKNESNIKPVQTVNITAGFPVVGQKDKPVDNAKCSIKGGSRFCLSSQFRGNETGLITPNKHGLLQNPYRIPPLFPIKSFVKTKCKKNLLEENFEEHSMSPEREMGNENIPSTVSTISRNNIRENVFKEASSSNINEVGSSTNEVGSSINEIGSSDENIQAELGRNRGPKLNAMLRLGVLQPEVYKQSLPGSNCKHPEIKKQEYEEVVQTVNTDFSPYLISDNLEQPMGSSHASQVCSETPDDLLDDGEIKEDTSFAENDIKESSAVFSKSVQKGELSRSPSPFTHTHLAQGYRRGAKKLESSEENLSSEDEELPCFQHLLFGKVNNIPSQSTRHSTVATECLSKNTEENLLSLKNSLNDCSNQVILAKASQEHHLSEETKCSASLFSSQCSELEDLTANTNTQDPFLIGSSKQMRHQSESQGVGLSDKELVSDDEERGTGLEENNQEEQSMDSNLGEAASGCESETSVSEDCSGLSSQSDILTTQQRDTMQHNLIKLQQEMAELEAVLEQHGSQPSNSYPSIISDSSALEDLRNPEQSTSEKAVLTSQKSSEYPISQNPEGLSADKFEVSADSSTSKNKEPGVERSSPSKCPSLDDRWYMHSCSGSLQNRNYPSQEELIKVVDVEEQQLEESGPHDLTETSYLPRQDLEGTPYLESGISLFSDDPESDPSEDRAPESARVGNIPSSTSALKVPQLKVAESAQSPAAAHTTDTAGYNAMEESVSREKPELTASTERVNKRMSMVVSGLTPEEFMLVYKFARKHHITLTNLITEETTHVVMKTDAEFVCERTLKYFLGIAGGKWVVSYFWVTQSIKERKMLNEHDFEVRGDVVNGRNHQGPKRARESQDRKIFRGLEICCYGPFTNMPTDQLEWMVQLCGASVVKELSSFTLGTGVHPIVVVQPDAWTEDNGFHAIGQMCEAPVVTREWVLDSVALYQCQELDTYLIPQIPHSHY
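Fluorescence polarization: His-tagged BRCT (~35 kDa BRCA1 C-terminus, 250 nM) bound to 100 nM fluorescein-labeled phosphorylated 10-aa BACH1 peptide, pH 7.3 phosphate buffer with DTT and Tween 20. Compounds incubated 12 min at room temperature; inhibition read as lowered polarization.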
15-hLO inh = qHTS Assay for Inhibitors of 15-hLO (15-human lipoxygenase); purified 15hLO-1, xylenol orange hydroperoxide absorbance; Potency, µM (top dose mostly 57.1 µM), for inactives: top-dose activity change, negative = inhibition, actives largely listed as inhibitors; 74,000 compounds, 1.4% hits; AID 887, 2007; note: potency is the fitted concentration of half-maximal effect; % is set by controls: 0 for no effect and ±100 for the full control effect; nearly all actives have a fitted effect of over 55% in size
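Inhibition is scored from a chromogenic endpoint. After 15 min enzyme-compound contact, arachidonic acid (50 uM final) reacts 6 min with 40 nM 15hLO-1 at room temperature, then Fe-XO reagent is added for 30 min and absorbance ratio recorded.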
Tau fil binding = qHTS Assay for Tau Filament Binding; Microtubule-associated protein tau (Homo sapiens), P10636; recombinant tau filaments, thioflavin S fluorescence, 15 h; filaments grown with octadecylsulfate alongside compound; Potency, µM (series often up to 57.1 µM), for inactives: at the highest dose activity change, negative = inhibition; 71,000 compounds, 2% hits; AID 596, 2007;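 note: potency is the fitted concentration of half-maximal effect; % is set by controls: 0 for no effect and ±100 for the full control effect; actives lower thioflavin S fluorescence by blocking filaments or displacing dye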
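His-tagged recombinant human tau (exons 2, 3 and 10 included), 1 uM, was induced to fibrillize by 30 uM sodium octadecylsulfate with compound present. After 15 h at 37 C, thioflavine S fluorescence (ex 450, em 510 nm) was read.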
BRCT inh red = qHTS Assay for Inhibitors of BRCT-Phosphoprotein Interaction (Red Fluorophore); BRCT-phosphopeptide binding, red fluorescence polarization; Potency, µM (series often up to 76.9 µM), inactives show at the highest dose activity change, negative = inhibition, usual class: inhibitors; 75,000 compounds, 0.03% hits; AID 892, 2007; note: % is set by controls: 0 for no effect and ±100 for the full control effect
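Rhodamine-labelled pBACH1 10-mer (100 nM) bound to BRCT domain (100 nM) at pH 7.3; compounds incubated 12 min room temperature, polarization read. Free peptide defines full inhibition; unlabelled decapeptide titrated as control.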
* marks the source's active call; other numbers are inactive results; i = inactive; ? = inconclusive; · = no result shown; [ ] = dose if it differs, or a comment. Only some compounds are listed: those with a hit (about 3.3% of all), similar ones and a draw of the others. Calls come from the whole dose curve; as a rule, active = well fitted curve in the direction sought with a large enough effect; inconclusive = small, poorly fitted or top-dose-only effect, or another doubt; inactive = no such curve, though single readings can be large; an effect the other way counts as inactive or inconclusive.

SMILES	DNA Pol III inh	YjeE inh	BRCT inh green	15-hLO inh	Tau fil binding	BRCT inh red
Cc1ccc2nc3c(cc(C(=O)NCc4ccccc4)c(=N)n3CCCn3ccnc3)c(=O)n2c1	-13%	i	26%	17%	0.5µM*	0%
O=C(Nc1ccccc1)OC[C@H](CN1CCCCC1)OC(=O)Nc1ccccc1	2%[25.6 µM]	i	2%[34.4 µM]	2%[25.6 µM]	-9%[25.6 µM]	-1%[34.4 µM]
C=CCn1c(CCC(=O)O)ccc1-c1ccc(OC)cc1	-4%	i	7%	13µM*	-7%	-1%
O=C1[C@@H]2[C@H]3[C@H](O)[C@H](O)C/C(=N/OC[C@@H](O)COCc4ccco4)[C@H]3CC[C@H]2C(=O)N1c1ccc(F)cc1F	·	·	-1%[15.4 µM]	3%[11.4 µM]	·	1%[15.4 µM]
COc1ccc(CCN2C(=O)c3cccnc3C2=O)cc1OC	4%	i	-1%	2%	-4%	0%
CCOC(=O)C1=C(C)NC(=O)NC1c1ccc(OCC(=O)OC)c(OC)c1 (stereo unspecified)	-4%	i	0%	11%	-14%	0%
O=C(CSc1nnc(CN2CCOCC2)n1-c1ccccc1)N1CCc2ccccc21	5%	i	-8%	1%	-2%	-2%
CCc1ccccc1N1CSC2=C(C#N)C(c3cc(OC)c(OC)cc3OC)CC(=O)N2C1 (stereo unspecified)	1%	i	1%	?	-23%	1%
O=C(Nc1cccs1)Nc1ccccc1Cl	-6%	i	3%	13µM*	25µM*	0%
CCOC(=O)Nc1ccc2c(c1)N(C(=O)N(C)C)c1ccccc1CC2	1%[11.4 µM]	i	0%	-3%[11.4 µM]	-3%[11.4 µM]	-1%
O=C(Nc1cccc(-c2cnc3ccccc3n2)c1)c1ccco1	-11%	i	0%	-11%	32µM*	0%
CC(C)(C)[Si](C)(C)c1c2c(nc3ccc(OCc4ccccc4)cc13)-c1cccc(=O)n1C2	2%	i	-1%	·	-28%	0%
O=C(OCC1OC(OC(=O)c2cc(O)c(O)c(OC(=O)c3cc(O)c(O)c(O)c3)c2)[C@@H](OC(=O)c2cc(O)c(O)c(OC(=O)c3cc(O)c(O)c(O)c3)c2)C(OC(=O)c2cc(O)c(O)c(OC(=O)c3cc(O)c(O)c(O)c3)c2)C1OC(=O)c1cc(O)c(O)c(OC(=O)c2cc(O)c(O)c(O)c2)c1)c1cc(O)c(O)c(OC(=O)c2cc(O)c(O)c(O)c2)c1 (stereo partly specified)	·	·	-2%[3.08 µM]	0.5µM*	·	55%
COc1ccccc1N1C(=O)c2ccccc2NC1c1ccncc1 (stereo unspecified)	-4%	i	0%	20µM*	-4%	-1%
CS(=O)(=O)Nc1cccc(-c2ccc3ncnc(N4CCOCC4)c3c2)c1	-1%	i	1%	20%	4%	-2%
O=c1c(-c2ccccc2)nc2cnc(N3CCNCC3)nc2n1Cc1ccc(F)cc1	-1%	i	-1%	-4%	47%	0%
O=C(C1CCCN1S(=O)(=O)c1cccc2cccnc12)N1CCc2ccccc2C1 (stereo unspecified)	0%	i	0%	25µM*	26%	-2%
CCCCCCCCCCCCCCCCCCNC(=O)OC[C@@H](COP(=O)([O-])OCC[n+]1ccsc1)OC	-3%	i	-4%	12%	-2%	-1%
O=C(Nc1nnc(COc2ccc(Cl)cc2)s1)C1CCCO1 (stereo unspecified)	-3%	i	1%	7.9µM*	-13%	-2%
COc1ccc(OC[C@@H](CO)OC)cc1	·	·	0%[15.4 µM]	15%[11.4 µM]	·	0%[15.4 µM]
COc1cc(C(=O)NCc2ccc3c(c2)OCO3)ccc1OCc1c(C)noc1C	3%	i	-10%	13µM*	142%	-2%
CCOC(=O)Nc1ccc2c(c1)Nc1ccccc1S2	5%	i	-2%	32µM*	?	0%
COc1ccc(CCNC(=O)COC(=O)c2ccco2)cc1OC	-3%	i	-1%	11%	-6%	2%
O=C1C=C(Nc2nc(C(=O)O)cc(=O)[nH]2)c2ccccc2C1=O	-1%[11.4 µM]	i	0%[15.4 µM]	2%[11.4 µM]	15%[11.4 µM]	0%[15.4 µM]
COc1ccc(-c2c(=O)n(OCc3ccccn3)c3ccccc3[n+]2[O-])cc1OC	-10%	i	-2%	-15%	2.5µM*	3%
SMILES	DNA Pol III inh	YjeE inh	BRCT inh green	15-hLO inh	Tau fil binding	BRCT inh red
CCCCN1CSC(=S)N(Cc2ccccc2)C1	-12%[11.4 µM]	i	-3%[15.4 µM]	?	1%[11.4 µM]	-3%[15.4 µM]
COc1ccc(COC(=O)N/N=C2/C[C@@H](O)[C@@H](O)[C@@H]3[C@@H]4C(=O)N(c5cccc(Oc6ccccc6)c5)C(=O)[C@H]4CC[C@@H]23)cc1	·	·	-1%[15.4 µM]	3%[11.4 µM]	·	-1%[15.4 µM]
COc1cccc(Cn2c(=O)c(-c3cc(F)cc(F)c3)nc3cnc(N4CCNCC4)nc32)c1	0%	i	-1%	-2%	4µM*	1%
Cn1c(-c2ccc(N)cc2)nc2ccccc21	-4%	i	-1%	?	-2%	0%
CN1/C(=C\P(=O)(N(C)C)N(C)C)C(C)(C)c2ccccc21	0%	?	27%	-1%	10µM*	16%
CC1=CC(C)(C)N2C(=O)C3(N=C(N)NC(Nc4ccccc4)=N3)c3cc(C)cc1c32 (stereo unspecified)	-4%	i	2%	25µM*	142%	-4%
O=C(Nc1ccc(SC(F)F)cc1)c1ccc2nccnc2c1	-11%	i	-2%	-16%	13µM*	1%
CN1C[C@@H](O)[C@@H](O)[C@@H](O)[C@@H]1CO	-4%	i	·	·	-2%	·
Nc1nc(-c2cccs2)cs1	-10%[11.4 µM]	i	0%[15.4 µM]	-7%[11.4 µM]	-1%[11.4 µM]	0%[15.4 µM]
O=C(C1CCCCC1)N1CCCC(c2nc3c(nnn3Cc3ccccc3)c(=O)[nH]2)C1 (stereo unspecified)	0%	i	7%	16µM*	5%	-1%
CCCOC(=O)c1ccc(Oc2cn[nH]c2-c2ccc(OC)cc2O)cc1	-11%	i	4%	-29%	13µM*	-2%
CN1CCc2c(sc3c2C(=O)NC(c2ccc(-c4cccc(Cl)c4)o2)N3)C1 (stereo unspecified)	-18%	i	13%	2.5µM*	1.3µM*	1%
COc1cccc(Cn2c(=O)c(-c3ccccc3)nc3cncnc32)c1	-21%	i	0%	-6%	20µM*	-3%
C[C@H]1[C@H](C)CC[C@@]2(C(=O)O)CC[C@]3(C)C(=CC[C@@H]4[C@@]5(C)CC[C@H](O)C(C)(C)[C@@H]5CC[C@@]43C)[C@@H]12	-2%	i	·	·	?	·

Compound activity deposited in PubChem BioAssay by National Center for Advancing Translational Sciences (NCATS).
